Measured values taken from publication PMC4336329 (PLoS ONE, 2015).
In all, about 310,000 compounds went through this assay and about 14,000 (4.5%) showed an effect of 50% or more. The effect is printed as a negative number. Shown is part of a subset that was picked to be rich in strong results.

These compounds were tested against human ether-à-go-go-related gene (hERG) potassium channel (human, UniProt Q12809) (assay: primary screen, population patch clamp on CHO cells stably expressing hERG; higher = less effect of the substance).
Sequence of human ether-à-go-go-related gene (hERG) potassium channel (Q12809 whole entry, looked up): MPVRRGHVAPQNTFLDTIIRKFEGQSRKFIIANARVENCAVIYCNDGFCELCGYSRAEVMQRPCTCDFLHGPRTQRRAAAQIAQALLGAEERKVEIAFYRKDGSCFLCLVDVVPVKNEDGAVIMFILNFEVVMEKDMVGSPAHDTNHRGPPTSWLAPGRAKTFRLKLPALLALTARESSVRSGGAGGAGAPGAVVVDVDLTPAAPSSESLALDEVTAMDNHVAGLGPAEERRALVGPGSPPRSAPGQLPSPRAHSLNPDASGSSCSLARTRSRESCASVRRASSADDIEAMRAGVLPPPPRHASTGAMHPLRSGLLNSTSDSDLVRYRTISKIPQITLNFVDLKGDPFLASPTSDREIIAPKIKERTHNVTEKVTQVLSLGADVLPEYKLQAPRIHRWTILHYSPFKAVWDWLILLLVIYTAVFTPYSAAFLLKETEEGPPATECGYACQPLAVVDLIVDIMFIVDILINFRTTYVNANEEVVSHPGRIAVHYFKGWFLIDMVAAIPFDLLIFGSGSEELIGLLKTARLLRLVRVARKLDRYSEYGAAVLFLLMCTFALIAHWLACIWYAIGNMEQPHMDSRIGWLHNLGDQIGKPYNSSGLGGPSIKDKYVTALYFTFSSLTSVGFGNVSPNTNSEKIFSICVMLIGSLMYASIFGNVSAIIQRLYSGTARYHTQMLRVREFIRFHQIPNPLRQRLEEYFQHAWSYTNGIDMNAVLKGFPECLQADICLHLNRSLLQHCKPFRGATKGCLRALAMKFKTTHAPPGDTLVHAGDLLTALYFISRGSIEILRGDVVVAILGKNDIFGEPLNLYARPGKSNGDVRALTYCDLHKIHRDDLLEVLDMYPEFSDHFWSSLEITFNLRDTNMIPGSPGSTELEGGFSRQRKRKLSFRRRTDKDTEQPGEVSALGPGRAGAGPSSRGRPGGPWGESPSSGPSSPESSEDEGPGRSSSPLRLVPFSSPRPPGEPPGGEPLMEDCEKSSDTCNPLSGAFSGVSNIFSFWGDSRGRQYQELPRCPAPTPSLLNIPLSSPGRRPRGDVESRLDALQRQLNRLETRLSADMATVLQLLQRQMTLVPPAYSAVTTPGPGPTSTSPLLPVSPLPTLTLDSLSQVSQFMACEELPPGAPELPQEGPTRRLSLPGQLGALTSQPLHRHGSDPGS
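Further: peak tail current of the secondary pulse compared with the same well before compound.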

| Compound | hERG current change (%, negative = inhibition) at 10uM [%] |
| --- | --- |
| COc1ccc(C)cc1NC(=O)CSc1nnc(-c2ccco2)n1Cc1ccco1 | -12.8 |
| CCOC(=O)C1(Cc2ccccc2)CCN(CC2CC=CCC2)CC1 (centres unmarked) | -54.9 |
| COc1ccc(S(=O)(=O)N(CC(C)C)C2CCS(=O)(=O)C2)cc1OC (centres unmarked) | 4.62 |
| CCCCCOc1ccc(NC(=O)CSc2cccc3cccnc23)cc1 | 18.8 |
| CSCC(=O)N1CCCC(C(=O)c2cc(F)ccc2F)C1 (centres unmarked) | -1.1 |
| COc1ccc(-n2cnc3cc(NCc4ccco4)ccc32)cc1 | -67.3 |
| CCOCC(=O)Nc1ccc(S(=O)(=O)NCCc2ccccc2)cc1 | -22.9 |
| CCOc1ccc(C2=Nn3cnnc3SC2)cc1 | -14.8 |
| N#Cc1nc(COc2cccc(Cl)c2)oc1NCc1ccco1 | -16.8 |
| O=C(NNC(=O)C1CC=CCC1)c1ccccc1O (centres unmarked) | -4.58 |
| COc1cccc(CC2(CO)CCCN(Cc3ccccc3Cl)C2)c1 (centres unmarked) | -31.2 |
| COc1ccccc1S(=O)(=O)Cc1ccc(C(=O)NC2CC2)o1 | 18.5 |
| O=C(c1ccccc1F)N1CCN(c2ccc([N+](=O)[O-])c(NCc3cccnc3)c2)CC1 | -45.5 |
| O=C(NCc1ccco1)/C(=C/c1ccc(Cl)cc1)NC(=O)c1ccco1 | -14 |
| CC1CC(C)CN(CCOCCSc2ccccc2)C1.O=C(O)C(=O)O (centres unmarked) | -45.1 |
| Cc1ccc(-c2nn(-c3ccc(F)cc3)cc2C(=O)NC2CCC(O)CC2)cc1 (centres unmarked) | 14.4 |
| CS(=O)(=O)c1ccc(Cl)c(NC(=O)COC(=O)c2cccc(S(=O)(=O)N3CCCCC3)c2)c1 | -30.9 |
| CCCC(=O)Nc1nnc(CC(=O)N2CCCC2)s1 | 7.72 |
| CCN1CCN(C(=O)Cc2ccccc2OC)CC1 | 13.3 |
| CCOC(=O)c1c(NC(=O)CSc2nnc(Cc3ccccc3)o2)sc(C(C)=O)c1C | -64.8 |
| O=C(c1cccs1)N1CCCC(c2nc3c(nnn3Cc3c(Cl)cccc3Cl)c(=O)[nH]2)C1 (centres unmarked) | -46.9 |

| Compound | hERG current change (%, negative = inhibition) at 10uM [%] |
| --- | --- |
| O=S(=O)(c1ccc(Cl)cc1)N1CCN(CCc2ccncc2)CC1 | -55.3 |
| O=C(COC(=O)C(Cc1ccccc1)NC(=O)c1ccc(Cl)cc1)c1ccc(Cl)cc1 (centres unmarked) | -27.3 |
| Cc1ccc(-c2noc(-c3ccccc3C(=O)N3CCOCC3)n2)cc1 | -12.2 |
| CCOc1ccc(Nc2nc3c(c(=O)[nH]2)CCCC3)cc1 | -3.98 |
| Cc1ccc(C2(C)NC(=O)N(CC(=O)NCc3ccccc3Cl)C2=O)cc1 (centres unmarked) | 9.54 |
| CCOc1cc2c(cc1OCC)-n1cccc1C(c1ccc(F)cc1)NC2.Cl (centres unmarked) | 0.0384 |
| O=C(O)c1nn(-c2ccccc2)nc1-c1nn(-c2ccccc2)nc1C(=O)O | 19.7 |
| CCOC(=O)c1c(-c2ccccc2)csc1NC(=O)c1ccc(S(=O)(=O)N2CCOCC2)cc1 | 9.29 |
| CCSc1nc2ccccc2n1Cc1cccc([N+](=O)[O-])c1 | -69.7 |
| O=C(c1ccc(C(F)(F)F)cc1)C1CCCN(C2CCSCC2)C1 (centres unmarked) | -71.2 |
| COc1ccccc1N(Cc1ccccc1)S(=O)(=O)c1cccc(C(=O)NC2CC(C)(C)NC(C)(C)C2)c1 | -73.4 |
| c1ccc(-c2ccc(-c3ccncn3)cc2)cc1 | 23.6 |
| CC(=O)Nc1cc2c(cc1NC(=O)Cn1nc(-c3ccccc3)ccc1=O)OCCO2 | 11.9 |
| Cc1ccccc1C(=O)Nc1ccnn1C1CCN(C(=O)c2cnsn2)CC1 | -30.4 |
| COc1ccccc1NC(=O)CN1CCC(n2nnc3cc(F)ccc32)CC1 | -55.4 |
| c1ccc(-n2nnnc2NC2CCCCC2)cc1 | 11 |
| CCOc1ccccc1NC(=O)C(c1ccccc1)N1CCN(CC(=O)N2CCOCC2)CC1 (centres unmarked) | -76.1 |
| COc1ccc(NC(=O)Cn2c(C)cc(=O)c3ccccc32)cc1 | -7.76 |
| CCc1ccccc1NC(=O)c1cc(-c2cccc(O)c2)on1 | 12.7 |
| C=CCNC(=O)/C=C/c1cccs1 | 16.4 |
| CC(C)c1nc(SCC(=O)N2CCCCCC2)c2c(=O)n(C)c(=O)n(C)c2n1 | -11.2 |

| Compound | hERG current change (%, negative = inhibition) at 10uM [%] |
| --- | --- |
| CN1CCN(C(c2cccs2)c2nnnn2Cc2ccc(F)cc2)CC1.Cl (centres unmarked) | -13.1 |
| O=C(CSc1nc(=O)n(CCCN2CCOCC2)c2c1CCCC2)Nc1ccccc1Cl | -42.9 |
| Cc1ccc(OCCC(=O)Nc2ccc(F)c(F)c2)cc1 | -5.62 |
| N#C/C(=C/c1cc[nH]c1)C(N)=S | 14.2 |
| O=C(N/N=C\c1ccc(Br)cc1)c1ccc(Cn2cccn2)o1 | -34.1 |
| COc1cccc(CN(C)C(=O)c2cc(S(=O)(=O)NC3CCCCC3)ccc2C)c1OC | -4.41 |
| CC(C)(C)Nc1nc(-c2ccccn2)nc2ccccc12 | -69.8 |
| Nc1c(N(CCC2=CCCCC2)C(=O)COc2ccc(F)cc2)c(=O)[nH]c(=O)n1Cc1ccccc1 | -6.12 |
| CCC(C)(C)c1ccc(OCCCC[n+]2ccccc2)c(C(C)(C)CC)c1.[Br-] | -67.2 |
| COc1cccc(CNS(=O)(=O)c2ccc(S(=O)(=O)N3CCCC3)cc2)c1 | 7.51 |
| Cc1ccc(C)c(CN2C(=O)CSc3ccc(C(=O)NCC(C)CN4CCC(C)CC4)cc32)c1 (centres unmarked) | -75.8 |
| CCOC(=O)c1cc2occc2n1CC(=O)N1CCN(C(=O)c2ccco2)CC1 | -36.8 |
| COc1cccc(NC(=O)CSc2nnc(-c3ccoc3C)n2-c2ccccc2)c1 | -85.7 |
| Cc1cc(O)cc2c1C(c1ccc(F)cc1)CC1(CC(C)(C)NC(=S)N1)O2 (centres unmarked) | 14.2 |
| COC(=O)NCC(c1cccnc1)N1CCN(c2ccccc2)CC1 (centres unmarked) | -13.3 |
| CCCN1CCC(NC(=O)C2CCCCC2C(=O)O)CC1 (centres unmarked) | -1.65 |
| CCN(CC)CCN=C(C)c1c(O)n(-c2ccccc2OC)c(=O)[nH]c1=O | 4.71 |
| COc1ccc(C(=O)Nc2ccc(NC(C)=O)cc2)cc1S(=O)(=O)N(C)Cc1ccccc1 | 10.3 |
| C=C(C)C(=O)Nc1cccc(C2=NOC3(C2)C[C@@H](C(N)=O)N(C(=O)c2cc([N+](=O)[O-])cc([N+](=O)[O-])c2C)C3)c1 (some centres unmarked) | 1.96 |
| Cl.O=C(c1cc2c(s1)CCCC2)N1CCN(Cc2ccc3c(c2)OCO3)CC1 | -54.2 |
| COc1ccc(C2(C(=O)Nc3ccc(C(=O)O)cc3)CCOCC2)cc1 | 9.95 |

| Compound | hERG current change (%, negative = inhibition) at 10uM [%] |
| --- | --- |
| COC(=O)c1cccc(Oc2cccc(C(F)(F)F)c2)n1 | 13 |
| CCCN1CCC(=O)N([C@H](CO)c2ccccc2)CC1 | 9.36 |
| COc1ccc(N(C)S(=O)(=O)c2ccc3c(c2)CCC(=O)N3)cc1 | -9.5 |
| O=c1n(-c2ccc(Br)cc2)cnn1-c1ncccc1[N+](=O)[O-] | -22.1 |
| NC(=S)NNc1c(F)c(F)c(F)c(F)c1F | 28.9 |
| CN1CCN(c2ccccc2NC(=O)c2cc3c(s2)-c2ccccc2OC3)CC1 | -51.3 |
| Cc1nn2c(N)c(C#N)cnc2c1-c1ccc(Cl)cc1 | -0.156 |
| Cc1ccc(C)c(N2CCN(C(=O)C3CCCN(S(=O)(=O)c4c(C)noc4C)C3)CC2)c1 (centres unmarked) | -11.1 |
| Cl.N=c1n(CCO)c2ccccc2n1Cc1ccccc1 | -25.1 |
| COc1ccc(CNc2nc3ccccc3n2C)c(OC)c1 | -25 |
| Cc1ccc(N2CC(C(=O)NCc3ccccn3)CC2=O)cc1 (centres unmarked) | 5.36 |
| CC(=O)Nc1ccc(CN2CCN(c3cccc(C(F)(F)F)c3)CC2)cc1 | -38 |
| CCOc1cc(C=C2C(=O)NC(=O)NC2=O)ccc1OS(=O)(=O)c1ccccc1 | -18 |
| CCOC(=O)c1oc2ccccc2c1CN1CCOCC1.Cl | -4.56 |
| CCN1CCN(c2nc(-c3cccs3)nc3ccccc23)CC1 | -70.8 |
| COc1cc(NC(=O)CCN2CCN(C/C=C/c3ccccc3)CC2)cc(OC)c1 | -69.3 |
| CN(C)CCOc1ccccc1C(C)(C)C.O=C(O)C(=O)O | 5.47 |
| CC(CN1CCC(n2nccc2NC(=O)C2CCCC2)CC1)c1ccccc1 (centres unmarked) | -24 |
| [Br-].c1ccc(-c2cn(-c3ccccc3)c3[n+]2CCCS3)cc1 | -3.51 |
| Cc1cc(C(=O)N/N=C/c2ccc(Cl)c([N+](=O)[O-])c2)c(C)n1-c1ccc(F)cc1 | -2.41 |
